Experimental findings from PubChem BioAssay (EPA / NIEHS) are described below.

Structures are written as SMILES. Where “and” joins values, the source holds several entries; their conditions need not be identical. Equal entries are not always repeated. Calls of active or inactive are those of the source. The calls were made as follows: active = hit-call score of the fitted dose curve at least 0.9, where 1 is the maximum; inactive = score below 0.9.

Test [1] in a line: BSK_CASM3C_SRB: Viability Assessment in the BioMAP Diversity Plus: CASM3C Assay (AID 2283050).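 Also: total protein by SRB staining as cytotoxicity measure in parallel cultures.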 Particulars: primary human coronary artery smooth muscle cells.
Read-out in test [2]: Tissue Factor, F3 (gene 2152)
Nature of the test: BSK_CASM3C_TissueFactor: BioMAP Diversity Plus: CASM3C Assay for Tissue Factor Biomarker Activity (AID 2283052).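 Also: cell surface tissue factor protein level read by ELISA.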 Particulars: primary human coronary artery smooth muscle cells; actives raise or lower the signal.

Read-out in test [3]: Interferon-gamma inducible Protein 10 (IP10), CXCL10 (gene 3627)
Nature of the test: BSK_hDFCGF_IP10: BioMAP Diversity Plus: hDFCGF Assay for Interferon-gamma inducible Protein 10 (IP10) Biomarker Activity (AID 2283053). Particulars: primary human foreskin fibroblasts; actives raise or lower the signal. The method, boiled down:
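ELISA read-out of IP-10 (CXCL10) from primary human skin fibroblasts, 24 h after compound addition. Gain or loss of signal versus DMSO baseline, bidirectional curve fitting.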

Read-out in test [4]: Epidermal growth factor receptor (EGFR), EGFR (gene 1956)
Nature of the test: BSK_hDFCGF_EGFR: BioMAP Diversity Plus: hDFCGF Assay for Epidermal growth factor receptor (EGFR) Biomarker Activity (AID 2283057). Particulars: primary human foreskin fibroblasts; actives raise or lower the signal. The method, boiled down: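 ELISA readout of EGFR on human dermal fibroblasts (primary foreskin cells), 24 h post-dosing; bidirectional curve fit vs DMSO baseline, gain or loss of signal scored.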

Read-out in test [5]: Interleukin-8 (IL8), CXCL8 (gene 3576)
Briefly: BSK_hDFCGF_IL8: BioMAP Diversity Plus: hDFCGF Assay for Interleukin-8 (IL8) Biomarker Activity (AID 2283058). As to conditions: primary human foreskin fibroblasts; actives raise or lower the signal. In a few lines: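 Fibroblast monolayers (human foreskin, hDFCGF) received test chemical for 24 h before ELISA detection of IL-8; either increases or decreases relative to DMSO count as activity.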

The nature of test [6]: BSK_hDFCGF_Proliferation: Cell Proliferation Assessment in the BioMAP Diversity Plus: hDFCGF Assay (AID 2283059).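 Also: curves fitted for both rise and fall of signal versus DMSO baseline.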 As to conditions: primary human foreskin fibroblasts. In a few lines:
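This proliferation readout used SRB total-protein staining of human foreskin fibroblasts […], normalized to DMSO with bidirectional curve fitting.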

Test [7] is described as follows: BSK_hDFCGF_SRB: Viability Assessment in the BioMAP Diversity Plus: hDFCGF Assay (AID 2283061).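 Also: cells exposed to compound for 24 h before the read.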 Particulars: primary human foreskin fibroblasts. In a few lines:
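SRB-based viability read on primary human skin fibroblasts at 24 h: TCA fixation, 0.1% dye, 560 nm. Gain or loss of signal is fitted against the DMSO negative control.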

Read-out in test [8]: TIMP metallopeptidase inhibitor 1 (TIMP1), TIMP1 (gene 7076)
Briefly: BSK_hDFCGF_TIMP1: BioMAP Diversity Plus: hDFCGF Assay for TIMP metallopeptidase inhibitor 1 (TIMP1) Biomarker Activity (AID 2283062). Particulars: primary human foreskin fibroblasts; actives raise or lower the signal. In a few lines:
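Bidirectional curve fitting against DMSO baseline yielded this endpoint, based on ELISA detection of TIMP-1 in primary human foreskin fibroblasts exposed to compound for 24 h.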

Read-out in test [9]: Matrix Metallopeptidase 1 (MMP1), MMP1 (gene 4312)
Nature of the test: BSK_hDFCGF_MMP1: BioMAP Diversity Plus: hDFCGF Assay for Matrix Metallopeptidase 1 (MMP1) Biomarker Activity (AID 2283064). Particulars: primary human foreskin fibroblasts; actives raise or lower the signal. The method, boiled down: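 ELISA read-out of MMP1 from human foreskin fibroblasts (primary skin cells), 24 h post-dose. Gain or loss of signal was fitted bidirectionally versus DMSO negative control; cytotoxicity was checked by SRB in parallel cultures.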

Read-out in test [10]: Vascular cell adhesion molecule 1 (VCAM1), VCAM1 (gene 7412)
Briefly: BSK_hDFCGF_VCAM1: BioMAP Diversity Plus: hDFCGF Assay for Vascular cell adhesion molecule 1 (VCAM1) Biomarker Activity (AID 2283065).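 As to AC50: VCAM-1 protein level quantified by ELISA after 24 h chemical exposure.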 Particulars: primary human foreskin fibroblasts; actives raise or lower the signal. In a few lines: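 Measured after 24 h chemical treatment of primary human skin fibroblasts, VCAM-1 was detected by ELISA and concentration-response analysed in both directions versus DMSO vehicle.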

Read-out in test [11]: Interferon-gamma inducible Protein 10 (IP10), CXCL10 (gene 3627)
Nature of the test: BSK_KF3CT_IP10: BioMAP Diversity Plus: KF3CT Assay for Interferon-gamma inducible Protein 10 (IP10) Biomarker Activity (AID 2283068). Particulars: primary human keratinocytes with fibroblasts; actives raise or lower the signal. The method, boiled down: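 Signal is secreted/surface IP-10 by ELISA in a human primary skin co-culture of keratinocytes and foreskin fibroblasts, taken 24 h post-dosing; DMSO served as negative control.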

Read-out in test [12]: Transforming growth factor beta 1 (TGFb1), TGFB1 (gene 7040)
Nature of the test: BSK_KF3CT_TGFb1: BioMAP Diversity Plus: KF3CT Assay for Transforming growth factor beta 1 (TGFb1) Biomarker Activity (AID 2283072). As to conditions: primary human keratinocytes with fibroblasts; actives raise or lower the signal. In a few lines: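 Read-out: ELISA for TGF-b1 in keratinocyte/foreskin fibroblast human skin co-culture, 24 h after dosing; bidirectional curve fit vs DMSO baseline; gain or loss of signal scored.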

Read-out in test [13]: urokinase plasminogen activator (uPA), PLAU (gene 5328)
Nature of the test: BSK_KF3CT_uPA: BioMAP Diversity Plus: KF3CT Assay for urokinase plasminogen activator (uPA) Biomarker Activity (AID 2283075). Particulars: primary human keratinocytes with fibroblasts; actives raise or lower the signal. The method, boiled down: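 Skin co-culture (keratinocytes + foreskin fibroblasts), human primary; 24 h post-dose; uPA by ELISA; gain/loss fit vs DMSO baseline.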

Read-out in another test: CD40, CD40 (gene 958)
Nature of the test: BSK_LPS_CD40: BioMAP Diversity Plus: LPS Assay for CD40 Biomarker Activity (AID 2283076). As to conditions: primary human HUVEC with PBMC; actives raise or lower the signal. The method, boiled down: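 Using a multiplexed primary human co-culture (umbilical vein endothelium plus PBMC), CD40 was read by ELISA 24 h after dosing, with cytotoxicity tracked by sulforhodamine B staining of parallel cultures and activity fitted bidirectionally versus DMSO.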

Read-out in test [14]: E-selectin (Homo sapiens) (UniProt P16581)
Briefly: BSK_LPS_Eselectin: BioMAP Diversity Plus: LPS Assay for Eselectin Biomarker Activity (AID 2283077). Particulars: primary human HUVEC with PBMC; actives raise or lower the signal. In a few lines: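 Dose chemical onto LPS-driven HUVEC/PBMC co-culture; after 24 h, run ELISA for E-selectin; fit up- and down-going responses relative to DMSO control.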

Read-out in test [15]: Interleukin-8 (IL8), CXCL8 (gene 3576)
Nature of the test: BSK_LPS_IL8: BioMAP Diversity Plus: LPS Assay for Interleukin-8 (IL8) Biomarker Activity (AID 2283078). Particulars: primary human HUVEC with PBMC; actives raise or lower the signal. In a few lines: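 In this LPS system, chemical-treated human umbilical vein endothelium/PBMC co-cultures were harvested at 24 h for IL-8 ELISA.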

Test [16] is described as follows: BSK_LPS_SRB: Viability Assessment in the BioMAP Diversity Plus: LPS Assay (AID 2283079).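 Also: total protein by sulforhodamine B absorbance as a cytotoxicity measure; measured one day after compound addition; fitted in both directions against DMSO so loss or gain of signal counts.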 As to conditions: primary human HUVEC with PBMC. The method, boiled down:
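Cytotoxicity endpoint in human endothelial–PBMC co-culture: 24 h exposure, then SRB (0.1%) staining, 560 nm read.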

Read-out in test [17]: Interleukin-1 alpha (IL1a), IL1A (gene 3552)
Nature of the test: BSK_LPS_IL1a: BioMAP Diversity Plus: LPS Assay for Interleukin-1 alpha (IL1a) Biomarker Activity (AID 2283080). Particulars: primary human HUVEC with PBMC; actives raise or lower the signal. The method, boiled down:
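Primary human HUVEC and PBMC co-culture stimulated with LPS is dosed and harvested at 24 h. Both increases and decreases in ELISA-measured IL-1a are scored relative to DMSO.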

Read-out in test [18]: Monocyte Chemoattractant Protein-1 (MCP1), CCL2 (gene 6347)
Nature of the test: BSK_LPS_MCP1: BioMAP Diversity Plus: LPS Assay for Monocyte Chemoattractant Protein-1 (MCP1) Biomarker Activity (AID 2283081).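 As to AC50: secreted MCP-1 protein quantified by ELISA in culture supernatant.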 As to conditions: primary human HUVEC with PBMC; actives raise or lower the signal. In a few lines: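 Values derive from bidirectional fitting against DMSO of ELISA-measured MCP-1 in a human primary endothelial and mononuclear cell co-culture, 24 h after chemical addition under LPS activation.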

The nature of test [19]: BSK_LPS_PGE2: BioMAP Diversity Plus: LPS Assay for Prostaglandin E2 (PGE2) Biomarker Activity (AID 2283082).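 Also: secreted prostaglandin E2 measured by ELISA in LPS-stimulated co-culture.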 Particulars: primary human HUVEC with PBMC; actives raise or lower the signal. In a few lines: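 ELISA read-out of PGE2 from human umbilical vein endothelial cells co-cultured with peripheral blood mononuclear cells under LPS, 24 h post-dose. Gain or loss of signal scored relative to DMSO baseline.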

Chain of E-selectin (Homo sapiens) (P16581 whole entry, looked up): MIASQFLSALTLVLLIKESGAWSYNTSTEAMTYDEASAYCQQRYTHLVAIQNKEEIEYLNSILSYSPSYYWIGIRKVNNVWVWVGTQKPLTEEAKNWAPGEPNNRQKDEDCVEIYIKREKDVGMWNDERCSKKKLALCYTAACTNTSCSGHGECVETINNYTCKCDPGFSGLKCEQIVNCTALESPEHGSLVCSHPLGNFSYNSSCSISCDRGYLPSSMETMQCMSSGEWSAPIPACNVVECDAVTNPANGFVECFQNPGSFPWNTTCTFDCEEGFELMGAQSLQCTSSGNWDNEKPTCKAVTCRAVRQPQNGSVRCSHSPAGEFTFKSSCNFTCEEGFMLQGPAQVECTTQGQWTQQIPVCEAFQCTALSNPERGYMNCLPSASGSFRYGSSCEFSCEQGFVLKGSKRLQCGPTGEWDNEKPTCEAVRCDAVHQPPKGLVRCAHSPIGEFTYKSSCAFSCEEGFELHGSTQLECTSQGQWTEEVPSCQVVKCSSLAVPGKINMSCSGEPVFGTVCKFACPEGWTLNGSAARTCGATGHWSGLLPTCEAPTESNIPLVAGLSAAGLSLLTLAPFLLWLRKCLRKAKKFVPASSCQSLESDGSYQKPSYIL

Usually AC50 stands for the midpoint of the concentration-response curve, whichever way the signal moves. With `CNC(=O)Oc1cc(C)c(SC)c(C)c1`, the AC50 in test [1] is 10.1 µM (active); in test [2], 8.16 µM (active); in the test with CD40, CD40 (gene 958) it was 20 µM (active); in test [19], 11.8 µM (active). In addition, the result in test [3], in [4], in test [5], in test [6], in [7] and in test [8] was inactive. Besides, the outcome in [9], in [10], in [11], in test [12], in [13] and in test [14] was inactive. The outcome in [15], in test [16], in test [17] and in test [18] was inactive.
As for `CC1(C)[C@H](C(=O)O[C@H](C#N)c2cccc(Oc3ccccc3)c2)[C@@H]1C=C(Br)Br`, the result in test [1], in test [2], in test [3], in test [4], in [5] and in test [6] was inactive. Moreover, the result in test [7], in test [8], in test [9], in test [10], in test [11] and in [12] was inactive. Also, the outcome in test [13] is “inactive”; with CD40, CD40 (gene 958), “inactive”; in [14], “inactive”; in test [15], “inactive”; in test [16], “inactive”; in test [17] it was “inactive”. Besides, the result in [18] was inactive. For the same compound, in test [19], the AC50 was 1.67 µM (active) and 92.9 nM (active).
With `CCC(C)c1cc([N+](=O)[O-])cc([N+](=O)[O-])c1OC(=O)C=C(C)C` (stereo not given), the AC50 in test [1] is 30.3 µM (active); in [2], 7.73 µM (active); in [3], 7.21 µM (active); in [6] it was 5.09 µM (active); in [7], 11.5 µM (active); in [8] it was 12 µM (active). For the same compound, the AC50 in test [9] was 12.3 µM (active); in test [10], 5.91 µM (active); in test [11], 13.9 µM (active); in [12], 12.4 µM (active); in [13] it was 30.3 µM (active); with CD40, CD40 (gene 958), 7.46 µM (active). In addition, the half-maximal activity concentration (AC50) was 13.3 µM (active) in [14]; 20 µM (active) in [15]; 13.3 µM (active) in test [16]; 20 µM (active) in [17]; 13.4 µM (active) in test [18]; 5.41 µM (active) in test [19]. The result in test [4] and in test [5] was inactive.
